MCF10A rereplic = induces DNA re-replication in MCF 10a normal breast cells. MCF 10A DNA re-replication, Hoechst nuclear intensity, 48 h. Potency, µM (titrated, usually from 46.1 µM), for inactives: at the highest dose activity, positive = re-replication, hits mostly activators. 350,000 tested, 2.9% active; also: potency is read from the fitted curve at half-maximal effect; % of control where 0% means no effect; nearly all actives have a fitted effect of over 50% in size
Giardia killer = Giardia lamblia killing. activity change, % at 7.66 µM, hits read low. Giardia lamblia trophozoite viability. 340,000 tested, 0.15% active; in the data active = activity change below about -80%; inconclusive = between about -30% and that limit;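 also: parasites exposed to compound for two days anaerobically before the ATP read; % is scaled to controls: 0 for no effect and ±100 for the full control effect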
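Killing of trophozoites was scored by loss of ATP luminescence after a 48 hrs anaerobic exposure to compounds at 37 deg C, using 100 cells per well.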
RORg inh = ROR gamma (mouse) transcription inhibition; Potency, µM (top dose mostly 53.6 µM), inactives show at the highest dose activity change, negative = inhibition, hits mostly inhibitors; Drosophila S2 Gal4-RORgamma UAS-luciferase reporter, 20 h; AID 2551; P51450; 310,000 tested, 5.4% active; also: potency is read from the fitted curve at half-maximal effect; % is scaled to controls: 0 for no effect and ±100 for the full control effect; nearly all actives have a fitted effect of over 60% in size
Target sequence (P51450 whole entry, looked up, the tested form may be a part): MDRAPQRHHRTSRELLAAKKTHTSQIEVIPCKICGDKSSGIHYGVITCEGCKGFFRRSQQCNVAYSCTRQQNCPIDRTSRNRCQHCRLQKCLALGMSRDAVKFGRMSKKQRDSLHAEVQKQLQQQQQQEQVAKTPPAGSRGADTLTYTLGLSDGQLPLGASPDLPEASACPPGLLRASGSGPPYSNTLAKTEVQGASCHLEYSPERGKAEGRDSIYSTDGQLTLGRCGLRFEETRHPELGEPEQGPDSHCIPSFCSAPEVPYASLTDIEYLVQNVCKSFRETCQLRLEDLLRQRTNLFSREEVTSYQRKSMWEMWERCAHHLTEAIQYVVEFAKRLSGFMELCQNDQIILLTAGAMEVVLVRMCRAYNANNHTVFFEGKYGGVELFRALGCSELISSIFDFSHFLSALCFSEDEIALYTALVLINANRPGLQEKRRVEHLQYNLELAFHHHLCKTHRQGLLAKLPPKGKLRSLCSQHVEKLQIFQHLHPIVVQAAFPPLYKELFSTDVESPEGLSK
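Read-out: Photinus luciferase luminescence; inhibitors lower reporter signal. Insect Schneider cells with Gal4-ROR gamma fusion under metallothionein promoter, UAS reporter; 700 uM final copper sulfate induction, 20 hr, ambient temperature.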
Chronic BCR inh = blocks chronic active B-cell receptor signaling | ABC-DLBCL IkBa-CBG/CBR reporter, luminescence ratio, 4 h | Potency, µM (highest dose often 46.1 µM), without a hit: at the top dose activity change, negative = inhibition, most hits filed as inhibitors | 340,000 tested, 0.05% active; active = well fitted inhibition curve with a large enough effect in the signal ratio, with a control signal flat, not every such curve was filed as active; inconclusive = small, poorly fitted or top-dose-only effect, or effect the other way, or a change in a side signal; the % refers to the signal ratio;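 also: potency is read from the fitted curve at half-maximal effect; plate controls were basal doxycycline-induced cells for no effect and cells given 10 µM MG132 for full effect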
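TMD8 ABC-DLBCL cells carrying doxycycline-inducible green luciferase fused to IkappaBalpha plus unfused red luciferase were exposed to compounds (up to 46 uM) for 4 hrs at 37C. Activity came from the overlap-corrected green/red luminescence ratio.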
Gal4-VP16 FLuc = inhibits Gal4-VP16 luciferase reporter, ROR gamma counter-screen. Potency, µM (doses to about 53.6 µM), for inactives: top-dose activity, negative = inhibition, most hits filed as inhibitors. 310,000 tested, 3.5% active. Drosophila S2 Gal4-VP16 UAS-luciferase, luminescence, 20 h;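 also: Gal4-VP16 expression switched on by copper sulfate through the metallothionein promoter; potency is read from the fitted curve at half-maximal effect; % is scaled to controls: 0 for no effect and ±100 for the full control effect; nearly all actives have a fitted effect of over 50% in size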
SW480 rereplic = DNA re-replication induction in SW480 cells. SW480 DNA re-replication, Hoechst DNA content imaging, 48 h. Potency, µM (titrated, usually from 46.1 µM), for the others: at the top dose re-replication activation, usual class: activators. 340,000 tested, 1.8% active; also: potency is read from the fitted curve at half-maximal effect; % of control where 0% means no effect; nearly all actives have a fitted effect of over 55% in size
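Image-based read-out: total Hoechst fluorescence of nuclei (405 nm excitation, 500-530 nm emission), with hits raising the fraction of high-intensity nuclei. SW480 colon cells incubated 48 hr with compounds at 37 C.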
The depositor's hits bear a star; ? = inconclusive; · = no result shown; [ ] = dose if it differs, or a comment. Rows were chosen to be rich in hits. Some 8.3% of all compounds tested hit in one or more screens of this group. Unless noted, calls follow the shape of the dose curve; as a rule, active = well fitted curve in the direction sought with a large enough effect; inconclusive = small, poorly fitted or top-dose-only effect, or another doubt; inactive = no such curve, though single readings can be large; an effect the other way counts as inactive or inconclusive.

SMILES	MCF10A rereplic	Giardia killer	RORg inh	Chronic BCR inh	Gal4-VP16 FLuc	SW480 rereplic
COc1ccc([C@H]2CC(=O)C=C(c3ccc(CNC(=O)OC(C)(C)C)cc3)C2)cc1	?	-9	·	8%	·	8%
O=C(Nc1ccc(-c2csc(Nc3ccccc3)n2)cc1)c1ccccc1	-25%	16	22%	9%	8%	?
Nc1c(Cl)cc(C2=NCCn3c2c2ccc(C(F)(F)F)cc2[n+]3[O-])cc1Cl	5%	-94*	·	?	·	-13%
CCCOc1c(Br)cc(C(=O)OCC(=O)NC2CC2)cc1OC	-2%	3	·	0%	·	0%
COCCN(CCOC)S(=O)(=O)c1ccc(C(=O)Nc2nnc(C)o2)cc1	-7%	0	10µM*	0%	?	-1%
C=CCn1c(SCc2nc3ccccc3c(=O)[nH]2)nc2scc(C3CC3)c2c1=O	21µM*	14	31%	-1%	18%	?
O=C(Nc1ncccc1O)c1ccc(Oc2ccccc2)cc1	5%	10	?	?	14µM*	-1%
CN(C)/C=C/C(=O)c1ccc(F)cc1	18µM*	-6	15%	?	-3%	-13%
COc1ccc(CNS(=O)(=O)c2ccccc2Br)cc1	·	29	19%	?	6%	·
CCc1cccc(NC(=S)Nc2cccc3ccccc23)c1	12%	-1	4µM*	4%	7.9µM*	-2%
Cc1cc(C(=O)NNC(=S)NCc2ccccc2)cs1	?	-8	-23%	-1%	-4%	1%
CC1CCC(NC(=O)C2CC(=O)N(c3ccc(Cl)cc3)C2)CC1 (centres undefined)	-18%	9	8%	0%	-5%	-3%
Cc1occc1C(=O)N/N=C/c1ccc(N(C)C)cc1	7%	1	10µM*	?	?	-47%
O=C(OCCCOC(=O)c1cc[n+]([O-])cc1)c1cc[n+]([O-])cc1	?	-2	-12%	1%	-14%	3%
Cc1cccc(NC(=O)c2nc[nH]c2C(=O)Nc2cccc(C)c2)c1	?	-1	1.4µM*	18%	2.8µM*	16%
C=CCn1cnc2c(c1=O)c1nc3ccccc3nc1n2/N=C/c1ccccn1	5%	11	1%[10 µM]	12%	-25%	8%
Cc1ccc(Nc2nc(-c3sc(N)nc3C)cs2)cc1	-5%	18	6%	?	1%	19%
CNC(=S)N/N=C(\C)c1ccc(Cl)s1	-4%	-2	0.4µM*	16µM*	1.1µM*	-5%
Cn1cc(-c2nnc(-c3ccccc3)o2)c2ccccc21	-1%	-15	1.4µM*	?	?	-4%
COc1ccccc1CCNS(=O)(=O)c1cc2c3c(c1)CCN3C(=O)CC2	-2%	11	·	0%	·	1.5µM*
O=C(CN1C(=O)c2ccccc2S1(=O)=O)c1ccc2c(c1)OCCCO2	0%	?	0.28µM*	?	0.71µM*	-3%
NN=C1c2ccccc2C(=O)C1C(=O)C(c1ccccc1)c1ccccc1 (centres undefined)	12µM*	21	·	·	·	4%
O=C(COC(=O)c1cnc(Cl)c(Cl)c1)c1ccc(F)cc1	-6%	-4	·	0%	·	1%
CC1CCc2c(sc(Nc3nc4c(F)cccc4s3)c2C(N)=O)C1 (centres undefined)	7.3µM*	-26	5.6µM*	?	5µM*	?
CC(C)C(NC(=O)c1ccccc1)C(=O)OCn1nnc2ccccc2c1=O (centres undefined)	-2%	8	·	0%	·	?
SMILES	MCF10A rereplic	Giardia killer	RORg inh	Chronic BCR inh	Gal4-VP16 FLuc	SW480 rereplic
CCN(CC(=O)NCc1cccs1)C(=O)c1cc(Br)ccc1O	15%	1	·	0%	·	3%
COc1cc(C(C)=O)ccc1OCC(O)CN1CCN(c2cc(C)cc(C)c2)CC1 (centres undefined)	-6%	-25	17%	-2%	7%	-6%
CCOc1ccc(CNCc2c(C(=O)O)n(Cc3ccccc3C)c3cc(OC)ccc23)cc1OC	·	6	·	·	·	·
Cc1cccc(NC(=S)Nc2cccc3ccccc23)c1	-1%	-9	7.1µM*	1%	8.9µM*	-3%
CCc1ccc(NC(=S)N2CCCCCCC2)cc1	-1%	-22	5.6µM*	4%	?	-1%
CCOc1ccc(CN(C)C(=O)c2ccc3ccccc3n2)cc1	-1%	22	14%	-7%	19%	-9%
O=C(O)CCC(=O)N1CCN(c2nc(-c3ccccc3)c3cc(Br)ccc3n2)CC1	23µM*	-14	?	0%	-4%	?
CCC(=O)Nc1nc2ccccc2n1Cc1ccccc1Cl	?	-20	0.4µM*	-16%	2.8µM*	20%
Cc1ccc(NC(=S)N2CCN(S(=O)(=O)c3ccc(C)cc3)CC2)cc1	9%	-7	13µM*	-2%	-16%	14%
CN(C)CC1CCC/C(=C/c2ccc(Cl)cc2)C1=O (centres undefined)	18µM*	9	·	·	·	?
CC(NS(=O)(=O)c1ccc(F)cc1)C(=O)Nc1ccc2c(c1)OCCO2 (centres undefined)	17%	19	4%	3%	4%	21µM*
Cc1ccc(O)c(NC(=S)NC(=O)/C=C/c2ccccc2)c1	0%	26	-15%	7%	9%	-8%
C/C(CC(=O)Nc1cc(C)ccn1)=N\NC(=O)c1ccccc1C	0%	-4	8.9µM*	?	?	-2%
COc1ccc(C(=O)CC(=O)C(=O)Nc2ccc(C)cc2Cl)cc1	5%	-4	-9%	?	20%	-2%
O=C(Nc1cc(C(F)(F)F)ccc1N1CCOCC1)c1ccccc1	2%	5	5%	?	1%	-10%
CC12CCC(C(=O)NNc3ccccc3)(C(=O)C1=O)C2(C)C (centres undefined)	16µM*	-3	15%	4%	0%	-1%
Cc1ccccc1CNC(=O)CN1C(=O)c2ccccc2S1(=O)=O	1%	-8	10%	-4%	4%	-14%
COc1ccc(N2CC(NC(=O)C(c3ccccc3)c3ccccc3)CC2=O)cc1OC (centres undefined)	·	·	·	-5%	·	·
CC(C)(C)c1ccc(CN2N=C(/C=C/c3ccccc3)CCC2=O)cc1	21µM*	0	28%	?	18%	?
O=C(Nc1nnc(C2=COCCO2)o1)c1cccc(F)c1	8%	?	0.63µM*	?	0.56µM*	26%
CCN(CC(=O)NCCc1ccc(F)cc1)Cc1nc2ccccc2c(=O)[nH]1	6%	17	7.9µM*	2%	?	8%

Screening data (PubChem BioAssay)
